A short description of assay [1]: NCI Yeast Anticancer Drug Screen. Data for the rad50 strain (AID 155).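 Also: 0% = growth of vehicle-only cultures of the same strain.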 The settings on record: S. cerevisiae rad50 strain growth inhibition; at 50.0 µM; active compounds read high. The essentials:
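Cells are treated with compound, grown, and their growth is then scored against vehicle-only cultures of the same repair-deficient yeast strain.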

Assay [2] can be described thus: NCI Yeast Anticancer Drug Screen. Data for the mec2-1 strain (AID 157). The settings on record: S. cerevisiae mec2-1 strain, at 50.0 µM, active compounds read high. The method, boiled down:
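Mutant yeast (mec2-1) grown with compound; growth inhibition relative to vehicle control reported.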

Assay [3] can be described thus: NCI Yeast Anticancer Drug Screen. Data for the sgs1 mgt1 strain (AID 161).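 Also: 0% = growth of cultures given vehicle only.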 To be noted: S. cerevisiae sgs1 mgt1 strain, at 50.0 µM, active compounds read high. The method, boiled down: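 This yeast growth screen uses a strain with defined DNA-repair lesions; compound-treated growth is compared with vehicle-treated growth.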
Assay [4] in a line: NCI Yeast Anticancer Drug Screen. Data for the cln2 rad14 strain (AID 165).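 Also: 0% = growth equal to vehicle treated cultures.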 The settings on record: S. cerevisiae cln2 rad14 strain, at 50.0 µM, active compounds read high. The method, boiled down: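 Readout is yeast growth inhibition versus vehicle-treated controls, using a strain with cln2 and rad14 alterations exposed to compound.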
Assay [5] is described as follows: NCI Yeast Anticancer Drug Screen. Data for the bub3 strain (AID 167). The settings on record: S. cerevisiae bub3 mutant strain, at 50.0 µM, active compounds read high. The essentials: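 Part of a panel of yeast mutants defective in DNA damage repair or cell cycle regulation. Each strain is grown with compound, and inhibition is calculated relative to solvent-treated cultures.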

The nature of assay [6]: NCI Yeast Anticancer Drug Screen. Data for the mlh1 rad18 strain (AID 175). To be noted: S. cerevisiae mlh1 rad18 strain growth inhibition; at 50.0 µM; active compounds read high. The essentials: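 Genetically defined yeast (DNA repair-deficient) exposed to compounds; growth inhibition determined relative to vehicle.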

About 79,000 compounds went through this panel and 15% of them were active in at least one assay; those are over-represented in the sample as a whole. Values without a mark were called inactive. Active and inactive are the calls of the source. Rule as the data show it: active = growth inhibition above about 70%; inactive = the rest.

Take `NC(N)=NS(=O)(=O)c1ccc(NC(=O)c2cccc3c(N)c4ccccc4nc23)cc1`: the growth inhibition was 5.35% in assay [1]; 5.95% in assay [2]; -0.2% in assay [3]; 8.65% in assay [4]; -9% in assay [5]; -10.2% in assay [6].
In the case of `O=C(O)[C@H]1C[C@H](O)CCN1`, the growth inhibition was -30.4% in assay [1]; -8.65% in assay [2]; -34.2% in assay [3]; 1.25% in assay [4]; -3.85% in assay [5]; -10.6% in assay [6].
As to `CS(=O)(=O)N1CC(CCl)c2ccc(NO)cc21` (stereo unspecified), the growth inhibition in assay [1] is 43.5%; in assay [2], 27.9%; in assay [3], 24.9%; in assay [4], 17.3%; in assay [5] it was 0.45%; in assay [6], -32.4%.
In the case of `[C-]#[N+]C(=C\c1ccc(O)cc1)/C(=C/c1ccc(O)cc1)[N+]#[C-]`, the growth inhibition in assay [1] is 97.8% (active); in assay [2] it was 98% (active); in assay [3], 97.8% (active); in assay [4], 96% (active); in assay [5], 98.1% (active); in assay [6] it was 98.2% (active).
As to `CCC1C(C)(C)c2cc(C)c(C(C)=O)cc2C1(C)C` (stereo unspecified), the growth inhibition was -8.1% in assay [1]; -8.75% in assay [2]; 7.15% in assay [3]; -49.5% in assay [4]; 25.6% in assay [5]; -3.75% in assay [6].
Consider `CC(C)(C)OC(=O)NC(C)(C)C(=O)NCCC(=O)O`, for which the growth inhibition is 0% in assay [1]; -70% in assay [2]; -1.8% in assay [3]; 3.35% in assay [4]; -15.2% in assay [5]; -13.5% in assay [6].
In the case of `O=C(c1ccccc1)C(O)(c1ccccc1)c1ccccc1`, the growth inhibition in assay [1] is 37.5%; in assay [2] it was -18.2%; in assay [3] it was 3.8%; in assay [4], -31.1%; in assay [5], 22.1%; in assay [6] it was 0.8%.
In the case of `O=C(OC(=O)c1cccnc1)c1cccnc1`, the growth inhibition in assay [1] was -30.2%; in assay [2], -9.5%; in assay [3], -7.75%; in assay [4], 11.5%; in assay [5], -2.85%; in assay [6], 6.65%.
Regarding `CC1(c2ccc3cccc(F)c3c2)OC(=O)c2ccccc21` (stereo unspecified), the growth inhibition in assay [1] was 2%; in assay [2] it was 1.65%; in assay [3] it was -2.95%; in assay [4], -68.8%; in assay [5] it was -4.25%; in assay [6] it was -12.7%.
For `CC1=NC2(CCCCC2)N(Cl)C(=O)C1SC#N` (stereo unspecified), the growth inhibition is -45.2% in assay [1]; -72.3% in assay [2]; -23.8% in assay [3]; -27.6% in assay [4]; -13.8% in assay [5]; -27.4% in assay [6].
With `CC12CCC(=O)C=C1CCC1C2C(=O)CC2(C)C1CCC2(O)C(=O)Cn1c(=O)cc[nH]c1=O` (stereo unspecified), the growth inhibition in assay [1] was 10.1%; in assay [2], 7.75%; in assay [3], 25.6%; in assay [4], 11.8%; in assay [5] it was 0.3%; in assay [6] it was 7.65%.
Turning to `C[C@]12CCC(=O)C=C1CC[C@@H]1[C@@H]2[C@@H](O)C[C@@]2(C)[C@H]1CC[C@]2(O)C(=O)CO`, the growth inhibition in assay [1] is 12.7%; in assay [2], 2.25%; in assay [3], -31.6%; in assay [4], 7%; in assay [5], -30.1%; in assay [6] it was -35%.
As for `NC(=O)C1CCCN(C2OC(COP(=O)(O)OP(=O)(O)OCC3OC(n4cnc5c(N)ncnc54)C(OP(=O)(O)O)C3O)C(O)C2O)C1` (stereo unspecified), the growth inhibition in assay [1] is 5.85%; in assay [2] it was -15.1%; in assay [3] it was 15.2%; in assay [4], 1.5%; in assay [5], 16.3%; in assay [6] it was -0.9%.
Consider `Cc1cc2ccccc2c[n+]1CC(=O)c1ccc([N+](=O)[O-])cc1`, for which the growth inhibition in assay [1] was -4.1%; in assay [2] it was 32.1%; in assay [3] it was 62%; in assay [4], -1.85%; in assay [5], 7.35%; in assay [6], 51.7%.
As for `O=C(Oc1c(Cl)cc(Cl)cc1C=Nc1ccc(Cl)cc1)c1ccccc1`, the growth inhibition in assay [1] was 67.1%; in assay [2] it was 71.4% (active); in assay [3], 88.7% (active); in assay [4], 42.4%; in assay [5], 58.2%; in assay [6], 83.9% (active).
For the compound `CCN(CC)Cc1cc(C)c(O)c(N=Nc2cc(OC)c(N=Nc3ccc([N+](=O)[O-])cc3)cc2OC)c1C`, the growth inhibition in assay [1] is 16%; in assay [2] it was 12.4%; in assay [3], 34.1%; in assay [4], 34.1%; in assay [5], 4.7%; in assay [6], 50.1%.
As to `CCO/C(O)=C(/C#N)C(=O)NC1=NCCCCC1`, the growth inhibition was 6.15% in assay [1]; 8.25% in assay [2]; 4.75% in assay [3]; -43% in assay [4]; 4.65% in assay [5]; 16.4% in assay [6].
As for `CC(C)(C)CC(C)(C)c1cc2c(O)c(c1)Cc1cc(C(C)(C)CC(C)(C)C)cc(c1O)Cc1cc(C(C)(C)CC(C)(C)C)cc(c1O)Cc1cc(C(C)(C)CC(C)(C)C)cc(c1O)Cc1cc(C(C)(C)CC(C)(C)C)cc(c1O)Cc1cc(C(C)(C)CC(C)(C)C)cc(c1O)C2`, the growth inhibition is 7.4% in assay [1]; 3.05% in assay [2]; 18.4% in assay [3]; 18.9% in assay [4]; 4.95% in assay [5]; 9.55% in assay [6].
`BrC1(C2(Br)N(c3ccccc3)CCN2c2ccccc2)N(c2ccccc2)CCN1c1ccccc1`: the growth inhibition was 53% in assay [1]; -1.55% in assay [2]; 42.4% in assay [3]; 10.2% in assay [4]; 2% in assay [5]; 11.6% in assay [6].
As for `COc1ccc(/C=C/C2=CC(=O)CC(c3ccc(OC)c(OC)c3)C2)cc1OC` (stereo unspecified), the growth inhibition in assay [1] is 13.2%; in assay [2], 5.35%; in assay [3] it was 16.5%; in assay [4], -35.6%; in assay [5] it was 31.2%; in assay [6], 9.35%.
`COc1ccc(-c2cc(-c3ccccc3)c(-c3ccccc3)nn2)cc1CN1CCOCC1`: the growth inhibition was 2.65% in assay [1]; -29.2% in assay [2]; -17.1% in assay [3]; 10.7% in assay [4]; -5.05% in assay [5]; -7.85% in assay [6].
Turning to `COc1ccc(NC(=S)NNC(=O)c2nsc3ccccc23)cc1`, the growth inhibition in assay [1] is 32.5%; in assay [2], 9.85%; in assay [3] it was 20.8%; in assay [4], 7.35%; in assay [5] it was -0.8%; in assay [6], -0.15%.
With `CC1(C#N)CCCC(c2ccccc2)(c2ccccc2)C1=O` (stereo unspecified), the growth inhibition in assay [1] was 43.2%; in assay [2], 40.5%; in assay [3] it was 49.2%; in assay [4] it was -9.25%; in assay [5] it was 23.9%; in assay [6], 34.5%.
In the case of `O=C(Nc1ccccc1F)c1c(O)nc2sccn2c1=O`, the growth inhibition in assay [1] was 50.4%; in assay [2], -2.8%; in assay [3], 38.5%; in assay [4] it was -4.15%; in assay [5] it was 38.1%; in assay [6], 34%.
With `O=S1(=O)CC(N2CCCCC2)C=C(c2ccccc2)O1` (stereo unspecified), the growth inhibition is 37.1% in assay [1]; 0.25% in assay [2]; 14.3% in assay [3]; 15.2% in assay [4]; 12.7% in assay [5]; 34.2% in assay [6].
Consider `CSC1NC(c2ccccc2)=C(C#N)C(=O)N1C1OCC(OC(C)=O)C(OC(C)=O)C1OC(C)=O` (stereo unspecified), for which the growth inhibition is -9.1% in assay [1]; -15.6% in assay [2]; -39.2% in assay [3]; 4.75% in assay [4]; 3.4% in assay [5]; -1.5% in assay [6].
On to `Cc1cc(C)nc(NS(=O)(=O)c2ccc(NC(=O)c3ccc(Cl)c4c(Nc5ccc(S(=O)(=O)Nc6nc(C)cc(C)n6)cc5)c5ccccc5nc34)cc2)n1`, for which the growth inhibition is 28.1% in assay [1]; 41.3% in assay [2]; 27.8% in assay [3]; 34.2% in assay [4]; 27.8% in assay [5]; 30.4% in assay [6].
As to `CC(C)c1ccc(CN)cc1`, the growth inhibition in assay [1] was -23.4%; in assay [2], -39.2%; in assay [3] it was -29.8%; in assay [4] it was 6.5%; in assay [5], -36.8%; in assay [6], -17.5%.
On to `COc1ccc(CNc2ncccn2)cc1`, for which the growth inhibition in assay [1] was 14.1%; in assay [2], -23.7%; in assay [3] it was 0.7%; in assay [4] it was 9.5%; in assay [5], -12%; in assay [6] it was 13.5%.
For `CCCCCCCCCC(C(=O)OCC)(C(=O)OCC)C1CCCC1`, the growth inhibition was -26.9% in assay [1]; -4.6% in assay [2]; -12.1% in assay [3]; 5.75% in assay [4]; -7.8% in assay [5]; -30.1% in assay [6].
`CC(=O)Nc1cccc2ccc([N+](=O)[O-])cc12`: the growth inhibition was 13.1% in assay [1]; 0.9% in assay [2]; -3.8% in assay [3]; 16.4% in assay [4]; -5.7% in assay [5]; 7.85% in assay [6].
For the compound `CCOc1ccccc1NC(=O)Nc1ccccc1Cl`, the growth inhibition is -0.1% in assay [1]; -2.15% in assay [2]; 23.1% in assay [3]; -18.3% in assay [4]; 7.5% in assay [5]; 21.3% in assay [6].
Consider `CC(O)C(=O)OCCOCCOC(=O)C(C)O` (stereo unspecified), for which the growth inhibition in assay [1] was 21.4%; in assay [2], 4.1%; in assay [3], 10.8%; in assay [4], -11.8%; in assay [5] it was 11.8%; in assay [6], 7.4%.
In the case of `NC(N)=NC(N)=Nc1ccc(N=C(N)N=C(N)N)cc1`, the growth inhibition in assay [1] was 3.55%; in assay [2] it was -12.7%; in assay [3] it was -6.2%; in assay [4], -0.75%; in assay [5], 10.2%; in assay [6] it was -1.3%.
On to `[N-]=[N+]=CC(=O)C(CN)(Cc1ccccc1)c1ccc(Cl)cc1` (stereo unspecified), for which the growth inhibition in assay [1] was 35.1%; in assay [2], 1.45%; in assay [3], 9.1%; in assay [4], -31.9%; in assay [5], -9.45%; in assay [6], 9.05%.
Take `NC(N)=NCCCc1ccccc1`: the growth inhibition in assay [1] is 7.05%; in assay [2] it was 7.25%; in assay [3], 0.8%; in assay [4], 1.85%; in assay [5], 4%; in assay [6], -3.55%.

These data come from PubChem BioAssay (NCI).
